Assay outcomes (PubChem)
KCNQ2 inh: blocks the rat KCNQ2 potassium channel; O88943; 1.1% of 310,000 active; B-score at 10 µM; CHO-K1 KCNQ2, FluxOR thallium flux, 20 min; stronger effect = lower value;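 active = fluorescence ratio B-score at most minus 3 library SDs, with starting brightness B-score within 2 library SDs, cut at about -5.5 in these data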
Target sequence (O88943 whole entry, looked up): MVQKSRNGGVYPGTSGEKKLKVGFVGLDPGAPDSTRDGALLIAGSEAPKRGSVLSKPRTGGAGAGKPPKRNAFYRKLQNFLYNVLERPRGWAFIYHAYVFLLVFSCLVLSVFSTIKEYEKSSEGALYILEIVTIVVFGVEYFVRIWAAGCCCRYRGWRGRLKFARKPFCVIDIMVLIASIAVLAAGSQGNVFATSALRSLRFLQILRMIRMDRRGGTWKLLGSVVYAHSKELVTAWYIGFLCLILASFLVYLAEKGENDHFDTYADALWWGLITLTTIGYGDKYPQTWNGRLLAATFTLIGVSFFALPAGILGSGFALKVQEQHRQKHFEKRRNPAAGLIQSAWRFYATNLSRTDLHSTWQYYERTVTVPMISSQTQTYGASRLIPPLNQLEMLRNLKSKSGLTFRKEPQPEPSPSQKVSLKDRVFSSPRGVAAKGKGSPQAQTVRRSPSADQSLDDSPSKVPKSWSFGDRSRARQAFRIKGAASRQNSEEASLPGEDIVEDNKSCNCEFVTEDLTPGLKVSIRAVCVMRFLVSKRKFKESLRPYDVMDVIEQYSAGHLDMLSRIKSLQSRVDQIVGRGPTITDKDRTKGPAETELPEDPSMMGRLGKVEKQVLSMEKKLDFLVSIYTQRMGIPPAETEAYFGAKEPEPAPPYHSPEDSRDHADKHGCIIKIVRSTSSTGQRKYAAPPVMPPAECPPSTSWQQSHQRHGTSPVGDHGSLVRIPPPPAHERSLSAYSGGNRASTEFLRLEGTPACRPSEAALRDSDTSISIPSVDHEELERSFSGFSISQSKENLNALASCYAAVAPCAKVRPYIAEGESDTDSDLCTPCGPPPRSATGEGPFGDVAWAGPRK
KCNQ2 pot: enhances the rat KCNQ2 potassium channel | O88943 | CHO-K1 KCNQ2, FluxOR thallium flux fluorescence; stronger effect = higher value | B-score at 10 µM | 0.54% of 310,000 active | AID 2239;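 active = fluorescence ratio B-score at least 3 SD of library B-scores, with initial fluorescence B-score within 3 of them, cut at about 5.3 in these data; same plate scores as AID 2156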;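 also: B-score of peak minus minimum over baseline fluorescence ratio after K+ and Tl+ stimulus; positive B-score means potentiation of KCNQ2 with more thallium influx and brighter signal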
Kir21 conf inh: confirmation of mouse Kir2.1 potassium channel inhibitors; Kir2.1-expressing cells, FluxOR thallium flux fluorescence; stronger effect = lower value; Tl flux remaining, % of negative control (stronger effect = lower value), % at 10 µM; shares compounds with KCNQ2 pot; AID 2032; 41% of 2,300 active;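 active = Primary-screen hit whose thallium flux fell at least 3 control SD below untreated wells in both duplicates, with normal baseline fluorescence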;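 also: 0% = blank wells without stimulus and 100% = stimulated no-compound controls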
HEK293 Tl flux: parental HEK293 activity in Kir2.1 inhibitor counter-screen | AID 2105 | shares compounds with KCNQ2 pot | parental HEK293 cells, FluxOR thallium flux fluorescence; 0% = unstimulated blank wells | FluxOR signal as % of negative control (100 = no effect), % at 10 µM | 19% of 2,300 active;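 active = dye signal at least 3 control SD above or below untreated wells in both duplicates, raw fluorescence within 3, either direction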;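 also: percent is based on the flux ratio of peak minus minimum fluorescence over baseline F0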
CHO-K1 ctr: counter-screen for KCNQ2 potentiators: effect in parental CHO-K1 cells | shares compounds with KCNQ2 pot | FluxOR thallium flux fluorescence; zero = vehicle mean+3SD, 100% = vehicle-minus-blank window | activity increase over 3SD of controls, % at 10 µM | 43% of 1,200 active;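 active = signal rise of at least 3 SD above the untreated control mean, in both duplicate wells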;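 also: counter screen of KCNQ2 potentiator hits so any rise reflects channel-independent effects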
KCNQ1 pot spec: human KCNQ1 counter-target activity of KCNQ2 potentiators; activation over 3SD threshold, % at 10 µM; CHO KCNQ1 stable, FluxOR thallium flux fluorescence; beyond 3SD, as % of vehicle-control signal; shares compounds with KCNQ2 pot; 28% of 1,200 active;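 active = fluorescence ratio rise of at least 3 SD of vehicle wells above their mean, in both replicate wells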;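 also: 0% = vehicle mean plus 3 SD and 100% = vehicle minus unstimulated blank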
KCNQ2 pot conf: confirmation of rat KCNQ2 potassium channel potentiators. shares compounds with KCNQ2 pot. CHO-KCNQ2 cells, FluxOR thallium flux fluorescence. potentiation, less the hit threshold, % at 10 µM. 68% of 1,200 active. AID 2287;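 active = fluorescence ratio rising 3 SD or more over the vehicle control mean in both replicates, plus primary screen hit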;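 also: peak minus minimum thallium fluorescence divided by baseline after K/Tl stimulus; 0% = vehicle mean plus 3 SD and 100% = vehicle minus unstimulated blank difference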
Kir21 spec: mouse Kir2.1 off-target activity of KCNQ2 potentiators; AID 2345; activity over 3SD threshold, % at 10 µM; HEK293 Kir2.1, FluxOR thallium flux fluorescence; shares compounds with KCNQ2 pot; 2% of 1,200 active;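 active = fluorescence ratio rise of at least 3 SD above the vehicle-control mean, seen in both replicates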;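 also: 0% = vehicle mean plus 3 SD and 100% = vehicle minus no-stimulus blank window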
KCNQ2 W236L pot: KCNQ2 potentiators acting on retigabine-insensitive rat KCNQ2 W236L mutant | shares compounds with KCNQ2 pot | CHO KCNQ2-W236L, automated patch clamp current | current increase over 3SD of negative controls (%), stronger effect = higher value, % at 25 µM | 10% of 940 active;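 active = current increase at least 3 SD of the untreated controls above them in both duplicate recordings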
An asterisk follows results filed as active; i = inactive; · = no result shown. Rows were chosen to be rich in hits. Some 1.6% of all compounds tested hit in one or more screens of this group.

SMILES	KCNQ2 inh	KCNQ2 pot	Kir21 conf inh	HEK293 Tl flux	others
Cc1ccc(O)c(C(=O)CC(=O)c2cccc(F)c2)c1	i	1.6	·	·
CNC(=O)c1sccc1SCc1c(Cl)cccc1Cl	i	·	46%*	i
CCOC(=O)c1cnc2c(OC)cccc2c1N1CC(C)CC(C)C1 (stereo not given)	i	1.2	·	·
O=C(O)c1cccc(Cn2c(Cl)c(/C=N/NC(=O)c3ccco3)sc2=O)c1	i	0.15	·	·
CC(C)c1nc2n[nH]c(N)c2c2c1CCCC2	i	2.2	40%*	i
COc1ccc2c(c1)C(C)CC(C)(C)N2C(=O)Nc1ccccc1 (stereo not given)	i	·	·	·
COCCN(C(=S)Nc1c(C)cccc1C)C(C)c1cccs1 (stereo not given)	i	0.4	·	·
CC1CCCC(NC(=O)CCS(=O)(=O)c2cc3c(cc2Cl)NC(=O)CO3)C1C (stereo not given)	i	·	·	·
C=CCN1C(=O)c2ccc(C(=O)N(CCC)CC(=O)Nc3ccccc3C)cc2C1=O	i	0.77	·	·
Fc1ccc(NC(=S)NCc2cccs2)cc1	i	0.39	·	·
CCC(C)c1ccc(C(C)NC(=S)NC2CCCCC2)cc1 (stereo not given)	i	13*	·	·	CHO-K1 ctr=57*;KCNQ1 pot spec=37*;KCNQ2 pot conf=34*;Kir21 spec=-50;KCNQ2 W236L pot=i
COc1ccc(C)cc1Nc1c2c(nc3ccccc13)CCC2	i	0.19	i	i
CCCc1ccc(C(C)NC(=S)NC2CCCCC2)cc1 (stereo not given)	i	23*	i	i	CHO-K1 ctr=-15;KCNQ1 pot spec=0.9*;KCNQ2 pot conf=39*;Kir21 spec=-33;KCNQ2 W236L pot=i
O=C(CSc1nnc2ccc(-c3ccc(F)cc3)nn12)N1CCCC1	i	0.51	·	·
CCOc1ccc(NC(=O)C(Cc2ccccc2)N2C(=O)c3cccc4cccc(c34)C2=O)cc1 (stereo not given)	i	0.23	·	·
COc1cccc(N=Nc2c(N)[nH]n3c(=O)cc(-c4ccccc4)nc23)c1	i	5.9*	i	i	CHO-K1 ctr=-7;KCNQ1 pot spec=-19;KCNQ2 pot conf=-9;Kir21 spec=-24
CCOC(=O)c1c(CSC(=N)N)n(-c2ccc(C)cc2)c2cc(Br)c(OC(C)=O)cc12	i	·	58%*	i
O=c1c2cccnc2[nH]c(=S)n1CCC1=CCCCC1	i	12*	i	278%*	CHO-K1 ctr=7.6*;KCNQ1 pot spec=-14;KCNQ2 pot conf=48*;Kir21 spec=-23;KCNQ2 W236L pot=i
CCOc1ccccc1CN1CCCC(C(=O)Nc2cccc(-n3cccn3)c2)C1 (stereo not given)	i	·	·	·
CCN(CC)S(=O)(=O)c1ccc(N2CCOCC2)c(NC(=O)CC(C)(C)C)c1	i	·	·	·
CCCOC(=O)/C(=C\C=C\c1ccccc1)NC(=O)c1ccccc1	i	·	·	·
COc1cc(C(=O)NNC(=O)CNC(=O)c2ccc(Br)o2)cc(OC)c1OC	i	0.59	·	·
COc1cc(/C=C2/SC(=S)NC2=O)ccc1OS(=O)(=O)c1ccc(C)cc1	i	40*	i	i	CHO-K1 ctr=0.8*;KCNQ1 pot spec=-20;KCNQ2 pot conf=-23;Kir21 spec=-50;KCNQ2 W236L pot=i
Cc1ccc(-n2nnnc2SCC(=O)NC2CC2)cc1C	i	0.93	·	·
COc1ccc(OC)c(C(c2nnnn2Cc2ccco2)N2CCN(C)CC2)c1 (stereo not given)	i	·	·	·
SMILES	KCNQ2 inh	KCNQ2 pot	Kir21 conf inh	HEK293 Tl flux	others
C=CCn1c(SCc2c(C)noc2C)nc2sc3c(c2c1=O)CCCC3	i	·	·	·
COc1ccc(CC(=O)Nc2ccccc2C(=O)N2CCCC2)cc1	i	·	·	·
CSc1ccc(CN2CCC(Cc3ccccc3)CC2)cc1	i	·	18%*	i
Cc1cc(OCC(=O)NCC2CCC(C(=O)O)CC2)c2c(C)c(Cc3ccccc3)c(=O)oc2c1 (stereo not given)	i	0.22	·	·
Cc1ccc(-c2nnc(COC(=O)c3cccs3)o2)cc1	i	·	·	·
Cc1cc(C)c2sc(NC(=O)C3=COCCO3)nc2c1	i	1.1	·	·
CC1CCCN(C(=O)CCNS(=O)(=O)c2ccc3c(c2)c(=O)n(C)c(=O)n3C)C1 (stereo not given)	i	0.27	·	·
Oc1ccc2ccccc2c1/C=N/c1nc2c(s1)CCCC2	i	·	·	·
CC(=O)Nc1cccc(OCC(=O)NC(C)c2ccc3ccccc3c2)c1 (stereo not given)	i	2.5	56%*	i
CC1CCC2(CC1)NC(=O)N(Cc1cccc(C(F)(F)F)c1)C2=O (stereo not given)	i	1.7	·	·
Cc1ccc(CN(C)C(=O)CCc2nc3sc4c(c3c(=O)[nH]2)CCCC4)o1	i	0.25	·	·
CNC(=O)COC(=O)c1cc(-c2ccco2)nc2ccccc12	i	·	·	·
Cc1cc(C)nc(N/N=C/c2cc(C)n(CC(F)(F)F)c2C)n1	i	·	·	·
O=C(NNC1=C(C(=O)C(F)(F)F)CCC1)c1cccc(O)c1	i	4.4	·	·
CCCCN(C(=O)c1ccc(Br)o1)C1CCS(=O)(=O)C1 (stereo not given)	i	0.06	·	·
Cc1cccc(N2CC(C)Cn3c2nc2c3c(=O)[nH]c(=O)n2C)c1 (stereo not given)	i	0.84	·	·
c1ccc(CCNc2ccnc3cc4ccccc4cc23)cc1	i	0.82	i	i
COc1ccc(Nc2nc(NCC3CCCO3)c3ccccc3n2)c(OC)c1 (stereo not given)	i	·	30%*	i
NC(=O)CC(NC(=O)c1ccccc1)c1ccc(NCCN2CCCCC2)c([N+](=O)[O-])c1 (stereo not given)	i	0.3	·	·
CCOC(=O)C1=C(CNCc2ccccc2Cl)NC(=O)NC1c1ccc2c(c1)OCO2 (stereo not given)	i	·	·	·
COC(=O)c1ccc(OC)c(CSc2nnc(COc3ccc(OC)cc3)o2)c1	i	·	·	·
CCOc1cc(N2CCOCC2)c(OCC)cc1NC(=O)COC(=O)CCOc1ccc(C(C)(C)C)cc1	i	11*	i	i	CHO-K1 ctr=3.1*;KCNQ1 pot spec=-24;KCNQ2 pot conf=-12;Kir21 spec=-14;KCNQ2 W236L pot=i
N#Cc1c(/N=C/c2cccnc2)sc2c1CCCC2	i	0.23	·	·
Cn1c2ccccc2c2cc(/C=N/NC(=O)c3cc(O)cc(O)c3)ccc21	i	·	·	·
